The full data set covers some 7,900 targets. This sample favours those with a hit. About 0.6% of all pairs of compound and target were hits. Values without a mark were called inactive.
What was measured:
Experiment in all cases: log2 fold change, soluble protein after heating vs DMSO (PISA); higher = thermal stabilisation; K562 cells, 10 uM, 30 min; active = over 0.2 and 3.5 SD of the protein, either way, in both replicates (recomputed)
[1] = compound: CC1=C(C=C(C=C1)NC(=O)C2=CC(=CC=C2)C(C)(C)C#N)NC3=CC4=C(C=C3)N=CN(C4=O)C
Method in brief: (§1)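 K562 cells at 2×10^6 cells/mL were treated with 10 μM compound for 30 min. Aliquots were heated for 3 min across 48°C-58°C, pooled, and extracted in PBS with 0.5% NP-40 at 4°C; soluble protein was the supernatant after 21,000xg for 90 min. Soluble protein was quantified by TMTpro 16plex LC-MS/MS with channel sums equalised, and reported as log2 fold change in thermal stability against DMSO controls, with values from duplicates.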

[2] = compound: CC1=C(C=C(C=C1)NC(=O)C2=CC(=CC=C2)N(C)C)NC(=O)C3=CC=C(C=C3)O
Method in brief: as §1

[3] = compound: CC1=CC=C(C=C1)SC2=C3C=C(SC3=CN=C2)C(=O)N
Method in brief: as §1

[4] = compound: CC1=NC(=CC=C1)C2=C(N=C(N2)C(C)(C)C)C3=CC4=NC=CN=C4C=C3
Method in brief: as §1

Nexturastat A = compound: CCCCN(Cc1ccc(C(=O)NO)cc1)C(=O)Nc1ccccc1 [Nexturastat A]
Method in brief: as §1

vemurafenib = compound: CCCS(=O)(=O)Nc1ccc(F)c(C(=O)c2c[nH]c3ncc(-c4ccc(Cl)cc4)cc23)c1F [vemurafenib]
Method in brief: as §1

[5] = compound: CCCS(=O)(=O)Nc1ccc(F)c(C(=O)c2c[nH]c3ncc(Cl)cc23)c1F
Method in brief: as §1

[6] = compound: CCCc1cc(C)[nH]c(=O)c1CNC(=O)c1cc(-c2ccnc(N3CCN(C)CC3)c2)cc2c1cnn2C(C)C
Method in brief: as §1

givinostat = compound: CCN(CC)Cc1ccc2cc(COC(=O)Nc3ccc(C(=O)NO)cc3)ccc2c1 [givinostat]
Method in brief: as §1

barasertib = compound: CCN(CCCOc1ccc2c(Nc3cc(CC(=O)Nc4cccc(F)c4)[nH]n3)ncnc2c1)CCOP(=O)(O)O [barasertib]
Method in brief: as §1

[7] = compound: CC[C@@H]1C(=O)N(C)c2cnc(Nc3ccc(C(=O)NC4CCN(C)CC4)cc3OC)nc2N1C1CCCC1
Method in brief: as §1

volasertib = compound: CC[C@@H]1C(=O)N(C)c2cnc(Nc3ccc(C(=O)N[C@H]4CC[C@H](N5CCN(CC6CC6)CC5)CC4)cc3OC)nc2N1C(C)C [volasertib]
Method in brief: as §1

[8] = compound: CC[C@H](C)N1C=C(C2=C(C=C(C=C21)C3=CN=C(C=C3)N4CCNCC4)C(=O)NCC5=C(C=C(NC5=O)C)C)C
Method in brief: as §1

epoxomicin = compound: CC[C@H](C)[C@@H](C(=O)N[C@@H]([C@@H](C)O)C(=O)N[C@@H](CC(C)C)C(=O)[C@]1(CO1)C)NC(=O)[C@H]([C@@H](C)CC)N(C)C(=O)C [epoxomicin]
Method in brief: as §1

[9] = compound: CCn1c(C(=O)N(C2CC2)C2CC2)cc2c3c(ncn3C)c(Nc3cc(C)n(C)n3)nc21
Method in brief: as §1

[10] = compound: CCn1cc(-c2ccnc3[nH]c(-c4cccc(CN(C)C)c4)cc23)c(-c2ccc(NC(=O)N(C)C)cc2)n1
Method in brief: as §1

[11] = compound: CN(C)CC(=O)Nc1ccc2[nH]c(=O)c3ccccc3c2c1
Method in brief: as §1

rosiglitazone = compound: CN(CCOC1=CC=C(C=C1)C[C@H]2C(=O)NC(=O)S2)C3=CC=CC=N3 (racemic) [rosiglitazone]
Method in brief: as §1

[12] = compound: CN1C2=C(C3=C1C(=O)N(N=C3)CC4=CC(=CC=C4)N)SC(=C2)S(=O)C
Method in brief: as §1

[13] = compound: CN1CCC(CNc2ccc3ncc(-c4cccc(OC(F)(F)F)c4)n3n2)CC1
Method in brief: as §1

UniProt Q14624, sequence (Q14624 whole entry, looked up): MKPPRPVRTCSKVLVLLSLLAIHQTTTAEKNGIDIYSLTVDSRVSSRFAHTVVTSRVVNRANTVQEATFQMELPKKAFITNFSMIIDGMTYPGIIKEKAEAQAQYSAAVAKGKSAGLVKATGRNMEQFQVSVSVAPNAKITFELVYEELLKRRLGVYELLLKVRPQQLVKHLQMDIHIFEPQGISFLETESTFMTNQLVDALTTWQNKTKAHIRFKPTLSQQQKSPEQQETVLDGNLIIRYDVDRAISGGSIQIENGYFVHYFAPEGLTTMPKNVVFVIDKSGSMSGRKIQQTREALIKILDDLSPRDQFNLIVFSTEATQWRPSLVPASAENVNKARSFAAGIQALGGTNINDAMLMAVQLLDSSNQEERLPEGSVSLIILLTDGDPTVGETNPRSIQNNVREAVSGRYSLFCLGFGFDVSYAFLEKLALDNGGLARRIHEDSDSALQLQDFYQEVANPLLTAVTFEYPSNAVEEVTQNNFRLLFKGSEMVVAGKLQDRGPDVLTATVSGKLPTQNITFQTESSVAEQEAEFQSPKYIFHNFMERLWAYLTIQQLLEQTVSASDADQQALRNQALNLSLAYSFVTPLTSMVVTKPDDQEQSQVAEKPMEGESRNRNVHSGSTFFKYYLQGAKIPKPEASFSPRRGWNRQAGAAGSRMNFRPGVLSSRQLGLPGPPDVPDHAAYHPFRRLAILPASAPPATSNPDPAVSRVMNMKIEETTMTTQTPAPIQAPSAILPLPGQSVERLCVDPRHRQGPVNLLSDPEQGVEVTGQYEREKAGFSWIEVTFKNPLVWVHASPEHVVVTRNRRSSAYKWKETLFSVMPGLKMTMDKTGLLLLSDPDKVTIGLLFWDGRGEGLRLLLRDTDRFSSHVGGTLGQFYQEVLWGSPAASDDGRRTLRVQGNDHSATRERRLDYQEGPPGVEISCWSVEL
UniProt Q6N075, sequence (Q6N075 whole entry, looked up): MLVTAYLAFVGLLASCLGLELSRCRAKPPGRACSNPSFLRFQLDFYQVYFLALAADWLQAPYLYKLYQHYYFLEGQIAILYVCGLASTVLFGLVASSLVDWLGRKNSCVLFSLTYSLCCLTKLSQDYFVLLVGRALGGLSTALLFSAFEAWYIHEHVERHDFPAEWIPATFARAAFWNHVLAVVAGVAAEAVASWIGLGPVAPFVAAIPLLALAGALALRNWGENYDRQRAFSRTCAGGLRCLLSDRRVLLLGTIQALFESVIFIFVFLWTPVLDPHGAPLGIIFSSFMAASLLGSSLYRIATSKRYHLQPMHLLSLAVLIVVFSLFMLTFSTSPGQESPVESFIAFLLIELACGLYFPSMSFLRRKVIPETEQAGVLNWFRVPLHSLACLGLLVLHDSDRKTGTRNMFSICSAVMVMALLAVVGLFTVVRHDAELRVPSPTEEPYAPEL
UniProt Q92615, sequence (Q92615 whole entry, looked up): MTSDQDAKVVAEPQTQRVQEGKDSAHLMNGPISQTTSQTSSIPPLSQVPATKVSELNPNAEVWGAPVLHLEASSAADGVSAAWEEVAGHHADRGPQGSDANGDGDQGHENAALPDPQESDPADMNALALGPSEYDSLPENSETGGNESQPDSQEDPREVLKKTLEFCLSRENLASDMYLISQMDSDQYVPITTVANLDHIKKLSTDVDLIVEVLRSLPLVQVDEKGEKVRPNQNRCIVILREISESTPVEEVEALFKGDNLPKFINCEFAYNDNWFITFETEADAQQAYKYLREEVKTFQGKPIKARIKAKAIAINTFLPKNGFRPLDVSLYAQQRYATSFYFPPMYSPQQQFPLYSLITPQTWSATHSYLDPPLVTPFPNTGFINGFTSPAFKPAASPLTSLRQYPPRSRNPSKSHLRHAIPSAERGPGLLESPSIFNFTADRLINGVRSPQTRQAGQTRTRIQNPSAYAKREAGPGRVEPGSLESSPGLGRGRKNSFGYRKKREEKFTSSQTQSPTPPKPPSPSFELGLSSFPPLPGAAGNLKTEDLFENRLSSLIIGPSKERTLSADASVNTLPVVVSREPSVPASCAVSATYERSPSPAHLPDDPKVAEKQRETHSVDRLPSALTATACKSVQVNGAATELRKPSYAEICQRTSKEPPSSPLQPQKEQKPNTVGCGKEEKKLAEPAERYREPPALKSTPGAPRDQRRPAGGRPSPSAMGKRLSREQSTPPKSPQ
UniProt P46734, sequence (P46734 whole entry, looked up): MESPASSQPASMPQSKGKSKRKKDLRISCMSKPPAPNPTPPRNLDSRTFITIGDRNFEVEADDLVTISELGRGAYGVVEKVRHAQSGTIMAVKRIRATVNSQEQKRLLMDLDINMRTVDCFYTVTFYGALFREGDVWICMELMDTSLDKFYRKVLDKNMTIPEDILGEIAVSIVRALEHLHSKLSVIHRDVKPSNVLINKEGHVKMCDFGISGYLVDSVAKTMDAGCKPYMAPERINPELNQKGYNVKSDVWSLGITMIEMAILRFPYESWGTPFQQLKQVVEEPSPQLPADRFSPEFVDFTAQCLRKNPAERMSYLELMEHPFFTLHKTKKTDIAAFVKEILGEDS
UniProt Q14739, sequence (Q14739 whole entry, looked up): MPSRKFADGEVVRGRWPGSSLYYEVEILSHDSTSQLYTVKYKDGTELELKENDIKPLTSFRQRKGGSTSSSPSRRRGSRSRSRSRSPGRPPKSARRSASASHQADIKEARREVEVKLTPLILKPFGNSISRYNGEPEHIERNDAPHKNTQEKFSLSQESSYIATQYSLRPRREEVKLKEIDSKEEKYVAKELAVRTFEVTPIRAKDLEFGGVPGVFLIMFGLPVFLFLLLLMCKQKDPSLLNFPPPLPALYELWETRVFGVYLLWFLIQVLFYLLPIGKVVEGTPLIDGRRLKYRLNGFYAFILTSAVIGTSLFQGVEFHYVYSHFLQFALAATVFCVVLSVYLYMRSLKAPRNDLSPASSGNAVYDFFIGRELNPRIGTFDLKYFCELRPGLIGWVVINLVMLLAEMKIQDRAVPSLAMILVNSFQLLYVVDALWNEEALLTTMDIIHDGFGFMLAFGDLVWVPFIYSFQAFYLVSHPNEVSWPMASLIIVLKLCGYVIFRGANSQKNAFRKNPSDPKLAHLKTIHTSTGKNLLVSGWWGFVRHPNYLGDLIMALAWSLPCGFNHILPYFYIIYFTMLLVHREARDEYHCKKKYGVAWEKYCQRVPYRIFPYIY

Target	log2 fold change [1]	log2 fold change [2]	log2 fold change [3]	log2 fold change [4]	log2 fold change (Nexturastat A)	log2 fold change (vemurafenib)	log2 fold change [5]	log2 fold change [6]	log2 fold change (givinostat)	log2 fold change (barasertib)	log2 fold change [7]	log2 fold change (volasertib)	log2 fold change [8]	log2 fold change (epoxomicin)	log2 fold change [9]	log2 fold change [10]	log2 fold change [11]	log2 fold change (rosiglitazone)	log2 fold change [12]	log2 fold change [13]
LARP1 (UniProt Q6PKG0)	0.01	0.032	-0.035	0.029	0.142	-0.033	-0.03	0.046	0.012	-0.006	0.098	0.071	0.047	-0.034	0.061	0.016	-0.054	0.014	0.131	0.025
LBR (UniProt Q14739)	0.045	-0.035	-0.002	0.045	-0.108	0.063	0.05	-0.009	0.125	0.024	-0.036	0.552 (active)	0.051	0.022	-0.012	-0.071	0.056	0.086	-0.026	0.099
MDN1 (UniProt Q9NU22)	-0.023	-0.021	0.034	0.061	-0.009	0.02	0.074	0.027	0.083	0.047	-0.109	-0.334 (active)	0.093	0.006	-0.119	-0.076	0.031	0.08	-0.027	-0.287 (active)
MAP4 (UniProt E7EVA0)	0	0.008	-0.03	-0.061	0.161	-0.046	-0.002	0.024	0.091	0.061	0.079	0.246	0.036	-0.113	-0.004	0.068	-0.021	-0.206	0.131	0.152
LARP4B (UniProt Q92615)	0.055	0.032	0.016	0.001	0.127	0.016	0.022	0.05	0.061	-0.025	0.025	-0.15	0.061	-0.037	-0.052	0.073	0.034	-0.02	0.096	-0.218
MAP2K3 isoform 3 (UniProt P46734)	-0.071	-0.074	-0.051	-0.08	0.103	-0.031	-0.008	0.021	0.002	0.042	-0.041	-0.17	0.09	-0.035	-0.017	0.039	0.038	0.018	-0.054	-0.121
ITIH4 (UniProt Q14624)	-0.14	0.166	0.135	0.214	0.014	0.224	0.012	-0.211	-0.005	0.014	-0.18	-0.311	-0.248	-0.318	0.108	0.102	-0.012	0.129	0.177	-0.413
MFSD5 isoform 2 (UniProt Q6N075)	0.038	0.015	-0.078	0.064	-0.014	0.023	-0.118	-0.039	-0.039	0.122	0.052	0.111	-0.124	0.427 (active)	-0.012	0.028	-0.092	-0.032	-0.056	0.14
